# Source: PubChem (National Center for Advancing Translational Sciences (NCATS))
# An excerpt weighted towards active compounds, which were near 2.6% of everything screened.
# AmpC det inh: inhibitors of E. coli AmpC beta-lactamase with detergent; Potency, µM (top dose mostly 28.7 µM), without a hit: top-dose activity change, negative = inhibition; AID 584; 71,000 compounds, 0.09% hits; P00811; purified AmpC, nitrocefin hydrolysis with detergent; active means well fitted curve in the direction sought with a large enough effect; inconclusive means small, poorly fitted or top-dose-only effect; further: on the % scale 0 is the no-effect control and ±100 the full control effect
# Target sequence (P00811 whole entry, looked up): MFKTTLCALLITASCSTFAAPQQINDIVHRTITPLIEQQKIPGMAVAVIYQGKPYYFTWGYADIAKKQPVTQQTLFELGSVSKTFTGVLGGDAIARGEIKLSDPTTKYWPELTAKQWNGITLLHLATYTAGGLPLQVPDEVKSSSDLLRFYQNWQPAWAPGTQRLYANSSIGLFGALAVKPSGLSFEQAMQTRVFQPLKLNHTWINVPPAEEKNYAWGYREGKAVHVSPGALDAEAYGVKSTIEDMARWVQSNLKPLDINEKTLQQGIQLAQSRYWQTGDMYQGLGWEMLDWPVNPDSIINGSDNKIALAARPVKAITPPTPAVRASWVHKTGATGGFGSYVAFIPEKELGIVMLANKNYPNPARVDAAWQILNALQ
#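 E. coli AmpC (5.3 nM) in 20 mM phosphate pH 7.0 with 0.01% Triton X-100, preincubated 15 min RT with compound; nitrocefin (2 uL of 800 uM stock) hydrolysis followed by 480 nm absorbance every 20 s over 4 min.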
# Anthrax LT inh: anthrax lethal toxin internalization inhibition; Cells, anthrax lethal toxin internalization, FRET ratio (460/530); Potency, µM (top dose mostly 40 µM), without a hit: at the highest dose activity change, negative = inhibition, hits mostly inhibitors; 70,000 compounds, 0.67% hits; AID 912; further: on the % scale 0 is the no-effect control and ±100 the full control effect; nearly all actives have a fitted effect of over 50% in size
# Prx2 Sm inh: blocks S. mansoni peroxiredoxin 2 enzymatic activity; 65,000 compounds, 0.07% hits; Potency, µM; S. mansoni Prx2 activity coupled to TGR/GSH (TGR is thioredoxin glutathione reductase), NADPH fluorescence loss, qHTS
#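 Prx2 inhibition was measured as reduced NADPH consumption when electrons flowed from NADPH through TGR and glutathione to Prx2 and H2O2. Plates were read kinetically over 8 min; enzyme reagents were held at 4 deg C during dispensing.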
# AmpC nodet inh: inhibitors of E. coli AmpC beta-lactamase without detergent; AID 585; AmpC nitrocefin hydrolysis, absorbance 480 nm, no detergent; P00811; Potency, µM (doses to about 28.7 µM), inactives show top-dose activity change, negative = inhibition; 71,000 compounds, 1.8% hits; further: % of control where 0% means no effect
#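 AmpC in 20 mM phosphate buffer pH 7.0 was preincubated 15 min at room temperature with compounds. Nitrocefin (800 uM stock) was then added and hydrolysis followed at 480 nm every 20 s for 4 min.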
# * marks the source's active call; other numbers are inactive results; i = inactive; ? = inconclusive; . = not tested or not shown; [ ] = dose if it differs, or a comment. Unless noted, the call rests on the fitted dose curve. Potency means the concentration at half of the fitted maximal effect.
SMILES,AmpC det inh,Anthrax LT inh,Prx2 Sm inh,AmpC nodet inh
COc1ccccc1S(=O)(=O)Cc1ccc(C(=O)N2CCN(c3ccccn3)CC2)o1,11%,-13%,>57,4µM*[single pt active]
CC1CCCC(C)N1C(=O)CSc1nnc(-c2c[nH]c3ccccc23)o1 (stereo not drawn),7%,3%,>57,45%
CCOc1ccc(NC(=O)CN2CCC(NC(=O)C3CCCCC3)CC2)cc1,-1%,6%,>57,14%
Cc1c(NC(=O)CCCCCN2C(=O)C3C4C=CC(C4)C3C2=O)c(=O)n(-c2ccccc2)n1C (stereo not drawn),11%,2%,>57,2.5µM*[single pt active]
CCCn1c(C)nc2c(N3CCCN(Cc4ccccc4)CC3)nc(C)nc21,15%,-4%,.,107%
CS(=O)(=O)N(CC(=O)NCC1CCCO1)Cc1ccc(Cl)cc1 (stereo not drawn),-2%,-12%,>57,22%
C[C@@H](C(=O)N[C@@H](CO)Cc1ccccc1)[C@@H]1C[C@@]1(C)[C@@H](NC(=O)OCc1ccccc1)c1ccccc1,0%,-15%,>57,103%
COc1ccc(-c2noc(CN(C)S(=O)(=O)c3ccc(Cl)cc3)n2)cc1OC,-5%,13µM*,>57,104%
CCOC(=O)c1c(NC(=O)CN2CCN(c3ccccn3)CC2)sc2c1CCCC2,-12%,-11%,>57,12%
Cc1ccsc1-c1nc(CSCC(=O)N2CCN(c3ccccc3)CC2)c(C)o1,10%,16µM*,>57,127%
CSc1nc2ccccc2n1CC(=O)Nc1ccccc1,4%,16µM*,.,6%
O=C=Nc1ccc(Cc2ccc(N=C=O)cc2)cc1,9%,-9%,.,16µM*
CC1=C/C(=C\c2ccc3c(c2)OCO3)C(=O)S1,?,?,>57,13µM*
O=C(Nc1cccc(C(F)(F)F)c1)N1CCC(c2nc(-c3ccc(F)cc3)no2)CC1,2%,-17%,>57,1%
COC(=O)c1ccc(COc2nc(C)cc(C)c2C#N)o1,-5%,0%,>57,-6%
CCOC(=O)N1CCC(N2C(=O)c3ccccc3C2Nc2ccccc2C)CC1 (stereo not drawn),-1%,7%,>57,136%
O=C(c1ccc2c(=O)n(Cc3ccc4c(c3)OCO4)c(=S)[nH]c2c1)N1CCCCC1,11%,1%,>57,16µM*[single pt active]
CCCCN1C(=O)C(O)(CC(=O)c2ccco2)c2cc(Br)ccc21 (stereo not drawn),12%,?,>57,2.5µM*[single pt active]
C=CC(=O)OCC(C)C,9%,.,.,-4%
O=C(NCCCN1CCOCC1)c1c(O)c2ccccc2[nH]c1=O,-3%,3%,>57,24%
CCCCC(=O)NC(Nc1cc(C)ccn1)(C(=O)OCC)C(F)(F)F (stereo not drawn),-6%,2%,>57,14%
COc1cccc(C2CC(c3ccc(C)cc3)Nc3nc(N)nn32)c1 (stereo not drawn),7%,-1%,>57,4µM*[single pt active]
CCOC(=O)CN1C(=O)c2ccccc2C1=O,-1%,-12%,>57,23%
Cc1ccc2[nH]c(=O)c(CN(CCc3ccccc3)C(c3nnnn3Cc3ccco3)C(C)C)cc2c1 (stereo not drawn),6%,?,>57,5µM*
COc1cccc(-c2ccc3ncnc(N(C)Cc4ccco4)c3c2)c1,10µM*,?,>57,6.3µM*
SMILES,AmpC det inh,Anthrax LT inh,Prx2 Sm inh,AmpC nodet inh
Cc1cc(C)c(C#N)c(SCC(O)CS(=O)(=O)Cc2ccccc2)n1 (stereo not drawn),-3%,-12%,>57,7%
Cc1ccccc1S(=O)(=O)Cc1ccc(C(=O)N2CCN(c3cccc(C)c3C)CC2)o1,-3%,?,>57,85%
C/C(N)=C(/C#N)C(=O)CSc1nnc(-c2ccc(OC(F)F)cc2)o1,-2%,-9%,>57,-11%
N#C/C(=C\c1ccc(O)c(O)c1)C(=O)Nc1ccccc1,-5%,25µM*,>57,?
NCc1ccccc1CC(=O)N[C@@H]1C(=O)N2C(C(=O)O)=C(CSc3nnnn3CC(=O)O)CS[C@@H]12,-4%[12.8 µM],1%[3.58 µM],>57,-15%[12.8 µM]
O=C(COC(=O)C1CCN(S(=O)(=O)c2cccs2)CC1)c1cc2ccccc2o1,-2%,-8%,>57,10µM*
COc1cccc(NC(=O)CN2C(=O)COc3ccc(Cl)cc32)c1,12%,16µM*,>57,-5%
CCOC(=O)c1ccc(N2CSC3=C(C#N)C(c4cccs4)CC(=O)N3C2)cc1 (stereo not drawn),7%,-19%,>57,2.5µM*
O=c1c(O)c(-c2ccc(O)cc2)oc2ccc(O)cc12,-2%,-20%,i,16µM*[single pt active]
COc1cccc(-c2ccc3ncnc(N4CCOCC4)c3c2)c1,10µM*,-30%,>57,?
CCOc1ccc(C2CC(c3ccc(Br)cc3)Nc3nc(N)nn32)cc1 (stereo not drawn),-5%,8%,>57,87%
CCOc1ccccc1N1CSC2=C(C#N)C(c3c(OC)ccc4ccccc34)CC(=O)N2C1 (stereo not drawn),12%,?,>57,2.5µM*[single pt active]
CCOc1ccc(C(=O)c2cccs2)cc1,-5%,6%,>57,-11%
CCSCCOC(=O)C1=C(C)NC(=O)NC1c1cccc(OC)c1OC (stereo not drawn),4%,-5%,.,27%
COc1cc(C(=O)Nc2ccc(S(=O)(=O)Nc3onc(C)c3C)cc2)cc(OC)c1OC,0%,11%,.,-14%
COCCNC(=O)CN(C(=O)Cn1nnc2ccccc21)c1ccccc1,9%,-8%,>57,-8%
CCN(CC)S(=O)(=O)c1ccc(-c2nnc3sc4cccc(C)c4n23)cc1,14%,?,>57,4µM*[single pt active]
COc1ccc(C(C)(C)C)cc1NC(=O)C1CC=CCC1C(=O)O (stereo not drawn),7%,-5%,.,2%
COc1cc(NC(=O)c2nnn(Cc3ccc(SC)cc3)c2N)cc(OC)c1,11%,?,>57,4µM*[single pt active]
CC1CC(C)CN(CCCNC(=O)Cn2ncc3c(=O)oc4ccccc4c32)C1 (stereo not drawn),9%,-6%,>57,3.2µM*[single pt active]
COC(=O)CN1C(=O)COc2ccc(Cl)cc21,17%,3%,>57,4µM*[single pt active]
CCOc1cc(C2CC(=O)N3CN(C4CCCCC4)CSC3=C2C#N)ccc1O (stereo not drawn),12%,-7%,>57,2.5µM*
Cn1c(=O)[nH]c(=O)c2c1nc(NCCCn1ccnc1)n2CCOc1ccccc1,-1%,0%,>57,-6%
COCCNC(=O)CN1C(=O)COc2ccc(Cl)cc21,0%,-1%,>57,-14%
Cc1csc(NC(=O)C2CCCN(S(=O)(=O)c3cccnc3)C2)n1 (stereo not drawn),14%,-1%,>57,3.2µM*[single pt active]
O=C(NCc1ccco1)C1CCN(c2ccc(N3CCOCC3)nn2)CC1,11%,5%,>57,4µM*[single pt active]
COc1ncc2nc(-c3ccc(F)cc3)c(=O)n(CCC#N)c2n1,0%,-5%,>57,-5%
Cc1cc(=O)oc2cc(OCC(=O)N3CCCC(C)C3)ccc12 (stereo not drawn),11%,-8%,>57,8%
